# Several values for one entry are separate records, joined by “and”; a condition that tells them apart may be missing. Equal values may be shown once. About 2,000 (36%) of roughly 5,500 compounds were called active. Inconclusive results (about 18%) are left out. The list shows a part of the results. Unmarked numbers belong to inactive results. Cut-off read from the data, not from the text of the source: active = normalized growth mostly below about 0.91 (no sharp cut-off); inconclusive = no clear call, values can overlap the other calls; inactive = mostly above about 0.92.
# Assay: chemical genetic growth profiling, strain panel (AID 1159580);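 note: tested at 20 µM; growth read once vehicle control cultures reached saturation at 30 °C; 1 = growth at the plate median or of vehicle wells; lower values mean less growth of the strain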
# Conditions: S. cerevisiae deletion strains, growth OD
structure (smiles),measurement,setting,value
CN1C(C(=O)Nc2ccccn2)=C(O)c2ccccc2S1(=O)=O,normalized growth,"locus YAL013W, strain DEP1, active compounds read low",0.977 and 0.995
same,normalized growth,"locus YAL021C, strain ccr4, active compounds read low",0.977
same,normalized growth,"locus YAL026C, strain drs2, active compounds read low",0.964
same,normalized growth,"locus YAL030W, strain snc1, active compounds read low",0.944
same,normalized growth,"locus YAL040C, strain CLN3, active compounds read low",1
same,normalized growth,"locus YBL061C, strain skt5, active compounds read low",0.966
same,normalized growth,"locus YBR009C, strain hhf1, active compounds read low",0.932
same,normalized growth,"locus YBR021W, strain FUR4, active compounds read low",0.994
same,normalized growth,"locus YBR023C, strain chs3, active compounds read low",0.982
same,normalized growth,"locus YBR171W, strain sec66, active compounds read low",0.922
same,normalized growth,"locus YBR229C, strain ROT2, active compounds read low",0.965
same,normalized growth,"locus YBR231C, strain swc5, active compounds read low",0.953
same,normalized growth,"locus YBR279W, strain paf1, active compounds read low",0.979
same,normalized growth,"locus YCL011C, strain gbp2, active compounds read low",0.956
same,normalized growth,"locus YCL016C, strain dcc1, active compounds read low",0.969
same,normalized growth,"locus YCL029C, strain bik1, active compounds read low",0.955
same,normalized growth,"locus YCL061C, strain MRC1 (second series), active compounds read low",0.997
same,normalized growth,"locus YCL069W, strain vba3, active compounds read low",0.961
same,normalized growth,"locus YCR088W, strain abp1, active compounds read low",0.968
same,normalized growth,"locus YDL005C, strain med2, active compounds read low",0.964
same,normalized growth,"locus YDL035C, strain GPR1, active compounds read low",1.01
same,normalized growth,"locus YDL040C, strain nat1, active compounds read low",0.966
same,normalized growth,"locus YDL074C, strain BRE1, active compounds read low",0.992
same,normalized growth,"locus YDL101C, strain DUN1, active compounds read low",0.997
same,normalized growth,"locus YDL134C, strain PPH21, active compounds read low",0.98
same,normalized growth,"locus YDL185W, strain tfp1, active compounds read low",0.922
same,normalized growth,"locus YDL192W, strain arf1, active compounds read low",0.966
same,normalized growth,"locus YDR001C, strain nth1, active compounds read low",0.956
same,normalized growth,"locus YDR069C, strain doa4, active compounds read low",0.984
same,normalized growth,"locus YDR101C, strain arx1, active compounds read low",0.966
same,normalized growth,"locus YDR137W, strain rgp1, active compounds read low",0.918
same,normalized growth,"locus YDR150W, strain NUM1, active compounds read low",0.971
same,normalized growth,"locus YDR159W, strain sac3, active compounds read low",0.966
same,normalized growth,"locus YDR162C, strain NBP2, active compounds read low",0.991
same,normalized growth,"locus YDR195W, strain ref2",0.962
same,normalized growth,"locus YDR297W, strain sur2, active compounds read low",0.945
same,normalized growth,"locus YDR318W, strain mcm21, active compounds read low",0.944
same,normalized growth,"locus YDR334W, strain swr1, active compounds read low",0.974
same,normalized growth,"locus YDR335W, strain msn5, active compounds read low",0.97
same,normalized growth,"locus YDR363W, strain ESC2, active compounds read low",1.02
same,normalized growth,"locus YDR388W, active compounds read low",0.953
same,normalized growth,"locus YDR392W, strain spt3, active compounds read low",0.539 (active)
same,normalized growth,"locus YDR502C, strain sam2, active compounds read low",0.957
same,normalized growth,"locus YEL003W, strain gim4, active compounds read low",0.946
same,normalized growth,"locus YEL037C, strain rad23, active compounds read low",0.976
same,normalized growth,"locus YEL061C, strain CIN8 (second series), active compounds read low",0.978
same,normalized growth,"locus YEL061C, strain CIN8, active compounds read low",0.977
same,normalized growth,"locus YER002W, strain NOP16, active compounds read low",0.979
same,normalized growth,"locus YER015W, strain faa2, active compounds read low",0.961
same,normalized growth,"locus YER016W, strain bim1, active compounds read low",0.976
same,normalized growth,"locus YER110C, active compounds read low",0.97
same,normalized growth,"locus YER111C, strain swi4, active compounds read low",0.958
same,normalized growth,"locus YER155C, strain BEM2 (second series), active compounds read low",0.882
same,normalized growth,"locus YER155C, strain BEM2, active compounds read low",0.962
same,normalized growth,"locus YER167W, strain BCK2, active compounds read low",0.968
same,normalized growth,"locus YFR010W, strain ubp6, active compounds read low",0.971
same,normalized growth,"locus YGL078C, strain dbp3, active compounds read low",0.959
same,normalized growth,"locus YGL086W, strain mad1, active compounds read low",0.95
same,normalized growth,"locus YGL167C, strain pmr1, active compounds read low",0.937
same,normalized growth,"locus YGL173C, strain kem1, active compounds read low",0.957
same,normalized growth,"locus YGL227W, strain vid30, active compounds read low",0.964
same,normalized growth,"locus YGL240W, strain doc1, active compounds read low",0.949
same,normalized growth,"locus YGL248W, strain PDE1, active compounds read low",0.984
same,normalized growth,"locus YGL253W, strain hxk2, active compounds read low",0.961
same,normalized growth,"locus YGR078C, strain PAC10, active compounds read low",0.975
same,normalized growth,"locus YGR135W, strain pre9, active compounds read low",0.958
same,normalized growth,"locus YGR229C, strain SMI1, active compounds read low",0.98 and 1.02
same,normalized growth,"locus YGR252W, strain gcn5, active compounds read low",0.99
same,normalized growth,"locus YHR013C, strain ard1, active compounds read low",0.91
same,normalized growth,"locus YHR027C, strain rpn1, active compounds read low",0.982
same,normalized growth,"locus YHR030C, strain SLT2, active compounds read low",0.972 and 0.968
same,normalized growth,"locus YHR079C, strain IRE1 (second series), active compounds read low",0.96
same,normalized growth,"locus YHR079C, strain IRE1, active compounds read low",0.947
same,normalized growth,"locus YHR094C, strain hxt1, active compounds read low",0.956
same,normalized growth,"locus YHR129C, strain ARP1, active compounds read low",0.97
same,normalized growth,"locus YHR142W, strain chs7, active compounds read low",0.951
same,normalized growth,"locus YHR200W, strain rpn10, active compounds read low",0.972
same,normalized growth,"locus YIL066C, strain RNR3, active compounds read low",0.99
same,normalized growth,"locus YIL073C, strain SPO22, active compounds read low",0.985
same,normalized growth,"locus YIL125W, strain kgd1, active compounds read low",0.946
same,normalized growth,"locus YIR030C, strain dcg1, active compounds read low",0.959
same,normalized growth,"locus YJL092W, strain hpr5, active compounds read low",0.962
same,normalized growth,"locus YJL095W, strain BCK1 (second series), active compounds read low",0.951
same,normalized growth,"locus YJL095W, strain BCK1, active compounds read low",0.971 and 0.957
same,normalized growth,"locus YJL115W, strain asf1, active compounds read low",0.985
same,normalized growth,"locus YJL129C, strain trk1, active compounds read low",0.679 (active)
same,normalized growth,"locus YJL134W, strain LCB3, active compounds read low",0.967
same,normalized growth,"locus YJL154C, strain vps35, active compounds read low",0.962
same,normalized growth,"locus YJL164C, strain tpk1, active compounds read low",0.951
same,normalized growth,"locus YJL166W, strain qcr8, active compounds read low",0.898 (active)
same,normalized growth,"locus YJL168C, strain set2, active compounds read low",0.938
same,normalized growth,"locus YJL187C, strain SWE1 (second series), active compounds read low",0.999
same,normalized growth,"locus YJR043C, strain POL32, active compounds read low",0.995
same,normalized growth,"locus YJR066W, strain TOR1, active compounds read low",0.918
same,normalized growth,"locus YJR075W, strain HOC1, active compounds read low",0.991 and 1
